Among all 190,000 compounds or so, about 810 (0.43%) were called active. No stated cut-off is given here; in the data, active means inhibition above about 50%; inactive means the rest. For the sample, actives were picked, then their nearest neighbours and some compounds at random.
target: Mannose-6-phosphate isomerase (Homo sapiens) (UniProt P34949); assay: MPI enzyme activity inhibition – biochemical, fluorescence intensity, coupled assay, primary screen (AID 1209); details: purified PMI enzyme, at 20 µM, active compounds read high;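 further: plate controls were DMSO vehicle for no effect and wells lacking substrate for full effect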
Sequence (P34949 whole entry, looked up): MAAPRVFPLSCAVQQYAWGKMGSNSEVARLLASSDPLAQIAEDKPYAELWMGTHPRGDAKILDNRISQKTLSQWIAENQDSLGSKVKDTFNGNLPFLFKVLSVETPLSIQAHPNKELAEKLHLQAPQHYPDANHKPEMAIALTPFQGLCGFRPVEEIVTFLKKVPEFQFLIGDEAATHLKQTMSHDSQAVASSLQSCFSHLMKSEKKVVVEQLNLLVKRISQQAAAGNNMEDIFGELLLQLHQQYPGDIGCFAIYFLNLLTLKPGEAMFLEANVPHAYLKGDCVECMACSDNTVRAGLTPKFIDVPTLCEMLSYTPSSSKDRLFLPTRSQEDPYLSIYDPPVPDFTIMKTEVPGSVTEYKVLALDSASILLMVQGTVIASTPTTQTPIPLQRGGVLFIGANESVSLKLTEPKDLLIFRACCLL

SMILES	inhibition
CC(=O)c1ccc2c3c(cccc13)C(=O)N(c1c(C)nn(C)c1C)C2=O	74.2% (active)
Cc1c(Cl)cccc1NC(=S)NN	5.2% (inactive)
N/C(COc1ncn(-c2ccccc2)n1)=N\S(=O)(=O)c1ccc(Cl)cc1Cl	9.1% (inactive)
O=C(CSc1ccc(-c2ccc(Br)cc2)nn1)N1CCOCC1	-1.9% (inactive)
CC(C)CN(CC(C)C)S(=O)(=O)N1CCC(C(=O)NCc2ccc(F)cc2)CC1	2.6% (inactive)
Cc1cccc(N2CC(O)(c3cccs3)[N+]3=C2CCCC3)c1 (stereo unspecified)	-8.7% (inactive)
COc1cccc(C(c2sc3ncnn3c2O)N2CCc3ccccc3C2)c1 (stereo unspecified)	40.6% (inactive)
OCCCNC(=S)Nc1ccc2nc(-c3ccccn3)c(-c3ccccn3)nc2c1	56.9% (active)
Cc1cc(C)n2nc[n+](C)c2n1	72.6% (active)
Cc1cc(=O)n2cccc(O)c2n1	71% (active)
Cc1ccc2[nH]c(=O)c(CN(CC3CCCO3)C(=S)NCc3ccco3)cc2c1 (stereo unspecified)	17.8% (inactive)
Oc1c(C(Nc2ccccn2)c2ccccn2)ccc2cccnc12 (stereo unspecified)	6.9% (inactive)
Cc1ccc2nsnc2c1N	8.5% (inactive)
O=C(CCc1nc2ccccc2[nH]c1=O)OCC(=O)c1ccc(Cl)cc1	2.3% (inactive)
O=C(c1cnn2c(C(F)F)cc(C3CC3)nc12)N1CCCC1	-5.5% (inactive)
Cc1ccc(/C=N\NC(=O)C2COc3cc4ccccc4cc3O2)o1 (stereo unspecified)	5% (inactive)
N#C/C(=C\c1ccccc1)C(=O)NC(=O)Oc1ccccc1	11.3% (inactive)
Cc1ccc(-c2nn(CC(=O)NCc3ccccn3)c(=O)c3ccccc23)cc1S(=O)(=O)N(C)C	-28.3% (inactive)
FC(F)(F)c1cc(-c2ccc(Cl)cc2)nc2ncnn12	-7.2% (inactive)
O=c1[nH]c2ccccc2n2c(-c3ccncc3)nnc12	1.8% (inactive)
COc1ccccc1-n1c(SCC(=O)NCc2ccc3c(c2)OCO3)nc2cc([N+](=O)[O-])ccc21	59.9% (active)

SMILES	inhibition
Cc1cc(C)c(O)c(N)c1	33.4% (inactive)
CCCn1c(NCc2ccco2)nc2c1c(=O)n(C)c(=O)n2C	-8.2% (inactive)
COc1ccc(OC)c(-c2nnc(NC(=O)C(C)Sc3nncn3C)s2)c1 (stereo unspecified)	97.9% (active)
CCOc1ccc(C(=O)Nc2ccc(N3CCCC3)cc2)cc1	-29% (inactive)
C[C@@](Cc1ccc(O)c(O)c1)(NN)C(=O)O	12.9% (inactive)
CCOC(=O)/C(C(=O)Nc1ccccc1Cl)=C1/NC(C)(C)Cc2ccccc21	18.6% (inactive)
c1ccc2c3c([nH]c2c1)-c1[nH]ncc1CC3	49% (inactive)
O=C(/C=C/c1ccccc1)NCCN1CCOCC1	2.1% (inactive)
COc1ccc(S(=O)(=O)N2CCCC(C(=O)NCc3ccccn3)C2)cc1Cl (stereo unspecified)	62.4% (active)
COc1ccc(NC(=O)N2CCCC2C(=O)Nc2ccc(C)cc2)cc1 (stereo unspecified)	1.2% (inactive)
Cc1ccc(S(=O)(=O)NCCOc2nc(N(C)C)nc(N3CCOCC3)n2)cc1	16.3% (inactive)
CCOc1cc(C(=S)N2CCOCC2)ccc1OC	3.4% (inactive)
CC(Sc1sc(=S)sc1SC(C)C(=O)O)C(=O)O (stereo unspecified)	-15.4% (inactive)
CCc1cccc2c(C(=O)Cn3nnc(-c4ccc(OC)c(OC)c4)n3)c[nH]c12	13.9% (inactive)
Cc1ccc(C)c(NC(=O)CSc2ccc(-c3ccco3)nn2)c1	8.2% (inactive)
[O-][N+]1=c2ccc(Nc3ccccc3)cc2=NC12CCCCC2	79.7% (active)
CCOc1c(Cl)cc(CNC(C)(C)CC(C)(C)C)cc1OC	4.6% (inactive)
CCN1CCN(S(=O)(=O)c2cc(OCC(=O)NC3CCCCC3)c(C)cc2Cl)CC1	11.7% (inactive)
COc1ccc(Cl)cc1-n1c(N)c(C(N)=O)sc1=S	22.6% (inactive)
C=CCN1C(=O)S/C(=C/c2ccc(Sc3nc4ccccc4[nH]3)o2)C1=O	44.5% (inactive)
C#CCOCCOCCOCCNc1nc(N2CCOCC2)nc(N2CCN(C(=O)[C@H](C)n3cc(CCCN=C(N)N)nn3)CC2)n1	-9.8% (inactive)

SMILES	inhibition
N#CCc1c(C#N)c(N)nc(N2CCN(c3ccc(F)cc3)CC2)c1C#N	2.2% (inactive)
O=C(Nc1ncc(Cl)cc1Cl)c1c(F)cccc1Cl	-15.8% (inactive)
O=C1/C(=C/c2cccnc2)SC(=NCc2ccccc2)N1Cc1ccccc1	7.3% (inactive)
Cc1cccc(C)c1NC(=O)C1c2cccc[n+]2CC(=O)N1Cc1cccs1 (stereo unspecified)	-7.5% (inactive)
Nn1c(COc2ccc(Cl)cc2)nc2ccccc2c1=O	-0.6% (inactive)
Cc1ccc(Nc2c([N+](=O)[O-])c(=O)n(C)c3ccccc23)cc1	3.9% (inactive)
COc1cccc(C=Nc2cc(C)on2)c1O	13.5% (inactive)
Cc1cc(N/N=C\c2ccccc2)nc(-c2ccccc2O)n1	17.7% (inactive)
C/C(=C\C(=O)Nc1nccs1)c1ccccc1	9.8% (inactive)
CCOC(=O)Cc1csc(-n2sc3ccccc3c2=O)n1	98.9% (active)
O=C(CCN1CCOCC1)c1ccccc1	-1.6% (inactive)
N#CC(=C1CCCC1)c1nc(-c2cc3ccccc3oc2=O)cs1	1.4% (inactive)
COC(=O)c1cc(OC)nc2c1c(=O)n(C)c(=O)n2C	-3.1% (inactive)
CCOc1ccc(Br)cc1S(=O)(=O)Nc1ccc(N2CCOCC2)cc1	12% (inactive)
Cc1ccsc1/C=C/c1ccc2cccc(O)c2n1	-6.3% (inactive)
Cc1cc(-c2ccc(N3C(=O)CCC3=O)c(C)c2)ccc1N1C(=O)CCC1=O	1.5% (inactive)
C=C(C)CSc1nnc2n(N)c(=O)c3ccccc3n12	-4.8% (inactive)
Cc1cc(C)n2nc(SCC(=O)c3cc(C)n(CC4CCCO4)c3C)nc2n1 (stereo unspecified)	-13.5% (inactive)
CCOC(=O)N1CCN(S(=O)(=O)c2cccc3cccnc23)CC1	-9.6% (inactive)

— PubChem BioAssay AID1209 (Sanford-Burnham Center for Chemical Genomics, 2008)
